DT40 TDP1 no CPT: qHTS for Inhibitors of human tyrosyl-DNA phosphodiesterase 1 (TDP1): qHTS in cells in absence of CPT; DT40 Tdp1-/- hTDP1 cells, no CPT, ATP luminescence, 48 h; Potency, µM (doses to about 46.2 µM), without a hit: top-dose activity change, negative = growth inhibition, most hits filed as inhibitors; actives 15% (n = 420,000); further: potency means the concentration at half of the fitted maximal effect; nearly all actives have a fitted effect of over 55% in size
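Readout: luminescence from CellTiter-Glo after 30 min in the dark at RT. Cells: DT40 Tdp1-/- with stable hTDP1, 400/well. Exposure: compounds alone, ≥48 hr, 37 °C.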
DT40 TDP1 CPT: qHTS for Inhibitors of human tyrosyl-DNA phosphodiesterase 1 (TDP1): qHTS in cells in presence of CPT; chicken DT40 Tdp1-/-;hTDP1 cells + 20 nM CPT, ATP luminescence, 48 h; AID 686979, 2013; Potency, µM (titrated, usually from 46.2 µM), inactives show at the top dose activity change, negative = growth inhibition, actives largely listed as inhibitors; actives 12% (n = 420,000); further: potency means the concentration at half of the fitted maximal effect; nearly all actives have a fitted effect of over 55% in size
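Chicken DT40 Tdp1-/- cells complemented with human TDP1, 400 cells/well, exposed to compounds plus 20 nM camptothecin for at least 48 h at 37 C; viability read as ATP content by CellTiter-Glo luminescence.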
HT1080-NT tox: qHTS for induction of synthetic lethality in tumor cells producing 2HG: qHTS for the HT-1080-NT fibrosarcoma cell line; HT-1080-NT fibrosarcoma viability, CellTiter-Glo ATP luminescence, 48 h; Potency, µM (titrated, usually from 46.1 µM), inactives show at the highest dose activity, negative = less viability, hits mostly cytotoxic; actives 1.6% (n = 360,000);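 further: NT is the 2HG producing partner of a matched IDH1 knockdown line; potency means the concentration at half of the fitted maximal effect; 0% = DMSO-treated cells and -100% = media-only wells without cells; nearly all actives have a fitted effect of over 55% in size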
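750 cells/well, RPMI + 5% FBS; 2 h settle, compound pin-transfer, 48 h at 37 degrees C. CellTiter-Glo 10 min RT, luminescence. Normalized to DMSO and media-only wells.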
HT1080 IDH1KD tx: qHTS for induction of synthetic lethality in tumor cells producing 2HG: qHTS for the HT-1080-IDH1KD cell line. HT-1080 IDH1 knockdown viability, ATP luminescence, 48 h. Potency, µM (titrated, usually from 46.1 µM), for inactives: at the top dose activity, negative = toxicity, hits mostly cytotoxic. actives 2% (n = 360,000);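 further: potency means the concentration at half of the fitted maximal effect; 0% = DMSO wells and -100% = cell-free medium wells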
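Assay cells: HT-1080 with IDH1 knockdown, 750 per well, RPMI/5% FBS. Exposure: 48 h at 37 °C following 2 h pre-incubation. Read: CellTiter-Glo luminescence; fitted concentration-response, curve class assigned.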
IL1B secr inh: qHTS for Inhibitors of Inflammasome Signaling: IL-1-beta AlphaLISA Primary Screen. THP-1 LPS/ATP IL-1B secretion, AlphaLISA, 16 h; hits give low values. activity change, % at 57.5 µM. actives 4.7% (n = 360,000); in the data active means activity change below about -50%; inconclusive means mostly about -30% to -49%
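THP-1 cells pretreated 1 hr with compounds (up to 57.5 uM final), then stimulated with LPS (250 ng/mL final) plus ATP (1.25 mM final); secreted IL-1B measured by AlphaLISA after 16 hr, decreased signal indicating inhibition.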
Starred values were filed as active, the others as inactive; i = inactive; ? = inconclusive; . = no result given; [ ] = remark or other dose. An excerpt weighted towards active compounds, which were near 19% of everything screened. Unless noted, the call rests on the fitted dose curve; in most records, active means well fitted curve in the direction sought with a large enough effect; inconclusive means small, poorly fitted or top-dose-only effect, or another doubt; inactive means no such curve, though single readings can be large; an effect the other way counts as inactive or inconclusive. Unless noted, on the % scale 0 is the no-effect control and ±100 the full control effect.

SMILES | DT40 TDP1 no CPT | DT40 TDP1 CPT | HT1080-NT tox | HT1080 IDH1KD tx | IL1B secr inh
COc1cc(=O)oc(-c2ccccc2)c1C(C)=O | -2.1% | 19.2% | 0.0% | 3.6% | -10.8
Cc1ccc(S(=O)(=O)Nc2ncnc3ccccc23)cc1 | ? | -13.5% | 2.6% | -3.6% | 67.0
Cc1cc(Cl)ccc1C(O)c1ncc(-c2ccc(F)cc2)[nH]1 (configuration not stated) | ? | ? | ? | 20.6µM* | -13.6
C[C@@H]1CN([C@@H](C)CO)C(=O)c2cc(-c3ccccc3F)cnc2O[C@H]1CN(C)Cc1cccc(F)c1 | 23.1µM* | ? | -13.3% | -7.2% | -22.4
CC(=O)Nc1ccc(C(=O)OCC(=O)NCc2ccccc2)cc1 | 20.6µM* | ? | ? | 25.9µM* | 33.3
CCCN1C(=O)/C(=C/c2ccc(C)o2)SC1=Nc1ccc(OC)cc1 | 8.2µM* | 9.2µM* | ? | ? | -12.1
O=C1C=C(c2ccc3ncccc3c2)C[C@@H](c2ccc(F)cc2)C1 | ? | ? | -20.1% | -6.1% | -4.0
N#Cc1ccc(OCC(O)CN2CCC(C(O)(c3ccccc3)c3ccccc3)CC2)cc1 (configuration not stated) | ? | 20.6µM* | -8.1% | ? | -94.7*
COc1ccc2sc(N(Cc3cccnc3)C(=O)C3CCCCC3)nc2c1 | 23.1µM* | 13µM* | . | . | .
CC(C)(C)c1ccc(C(=O)N2CCC3(CC2)CC3C(=O)NCCc2ccccn2)cc1 (configuration not stated) | -28.6% | -7.5%[9.04 µM] | . | . | .
CC1CC(C)CN(C(=O)CCNS(=O)(=O)c2ccc3c(c2)CCC(=O)N3)C1 (configuration not stated) | -1.8% | -10.0% | 19.7% | 14.8% | -5.1
COc1ccc(CNS(=O)(=O)c2ccc3c(c2)CCN3C(=O)C2CCC2)cc1 | ? | ? | 4.6% | -0.2% | 14.6
COc1ccc(OC)c(-n2c(SCC(=O)N3CCc4ccccc43)nc3c(c2=O)SCC3)c1 | ? | ? | 3.6% | 2.0% | ?
CN1CCCC2(CCCN(Cc3nc(Cc4cccc(C(F)(F)F)c4)no3)C2)C1 (configuration not stated) | ? | -29.7% | -19.9% | -3.3% | -74.7*
Cc1cc(Br)cn2c(Cc3ccccc3)c(-c3ccc(Cl)cc3)nc12 | -20.1% | -2.4% | 14.9% | 7.3% | 68.8
O=C(c1ccccc1)C(CCC(CN1CCOCC1)C(=O)c1ccccc1)CN1CCOCC1 (configuration not stated) | 1.46µM* | 0.731µM* | 10.3µM* | 8.2µM* | -117.5*
O=C(Nc1ccc2c(c1)nc1n2CCN(Cc2ccccc2)C1)NC1CCCCC1 | 20.6µM* | ? | ? | -5.1% | -11.7
O=C(Nc1ccc(Cl)cn1)c1ccc(Br)c(S(=O)(=O)N2CCCCC2)c1 | ? | 23.1µM* | 0.6% | 15.5% | -7.4
CC(C)COc1ccc(C(=O)NCC2OCCc3ccccc32)cc1 (configuration not stated) | 14.6µM* | ? | . | . | .
CCCCSc1nnc(CNC(=O)C23CC4CC(CC(C4)C2)C3)n1Cc1ccccc1 | 14.6µM* | 16.4µM* | -7.7% | -3.1% | ?
CCOC(=O)c1ccc(NC(=O)COC)cc1 | -28.4% | -22.9% | 10.5% | 14.6% | -12.6
COC(=O)C1=CNC=C(C(=O)OC)C1c1cccc2ccccc12 | ? | 0.3% | -20.8% | -15.5% | 5.3
COc1cc(N(CCCn2cnc3c(SC)ncnc32)CCCn2cnc3c(SC)ncnc32)cc(OC)c1OC | ? | 0.0% | -0.9% | -9.8% | -1.5
COc1cccc(NC(=O)C2(C)CCCN(C(C)C)C2)c1 (configuration not stated) | -25.4% | -6.5% | ? | 22.7% | 26.1
CC1(C)CC(=O)C2=C(C1)N=C1c3ccccc3C(=O)C1C2c1ccc(Cl)cc1 (configuration not stated) | ? | ? | ? | ? | -59.5*
SMILES | DT40 TDP1 no CPT | DT40 TDP1 CPT | HT1080-NT tox | HT1080 IDH1KD tx | IL1B secr inh
COc1ccc(OC)c(C2N=C(N)Nc3nc4ccccc4n32)c1 (configuration not stated) | 7.4% | -3.5% | . | . | .
COc1ccc(N2C(=O)C3CCCN3C2=O)cc1 (configuration not stated) | -8.9% | 14.3% | 20.0% | 14.3% | -0.4
COC(c1ccc(Cl)cc1)(c1ccc(Cl)cc1)C(Oc1nc(C)cc(C)n1)C(=O)O (configuration not stated) | 14.6µM* | ? | -19.6% | -9.3% | 36.3
C/C=C/c1ccc(OCCCNCC(C)O)c(OC)c1 (configuration not stated) | ? | ? | -19.7% | -14.7% | -10.1
CN(C)c1cccc(NC(=O)C2Cc3c(-c4cccnc4)ccnc3O2)c1 (configuration not stated) | 0.2% | 8.4% | 0.1% | 0.8% | -7.9
Cc1nc2ccccc2n2c(-c3ccccc3)c3c(=O)n(C)c(=O)n(C)c3c12 | 14.6µM* | ? | 15.8% | -3.7% | 1.4
Cc1ccccc1Cn1cc(NC(=O)c2cc3nc(-c4ccco4)cc(C(F)(F)F)n3n2)cn1 | ? | ? | -22.0% | -19.5% | -4.8
CCOP(=O)(OCC)c1nc(-c2cccc3ccccc23)oc1NCc1ccc(OC)cc1 | ? | ? | ? | ? | -75.0*
CC(C)Cc1nc2oc3c(NCC4CCCO4)ncnc3c2c2c1CCC2 (configuration not stated) | 18.4µM* | 13µM* | 7.3% | -0.8% | -27.3
COc1ccccc1N1CCN(C(CNC(=O)C2CCCCC2)c2cccnc2)CC1 (configuration not stated) | 10.3µM* | 8.2µM* | -4.4% | 1.0% | 5.8
Cc1c(Cl)c([N+](=O)[O-])nn1CC(=O)NC(C)C1CC2CCC1C2 (configuration not stated) | ? | -12.8% | -3.1% | -6.4% | -9.9
COc1ccc(-c2cn(-c3ccc(Br)cc3)c3[n+]2CCS3)cc1 | 6.51µM* | 8.2µM* | -25.4% | -28.5% | -75.6*
CC(C)(C)c1ccc(-c2nc(SCCOc3ccc(Cl)cc3)n3[nH]c(=O)cc3n2)cc1 | -79.9% | 18.4µM* | . | . | .
C#CCn1c(=NC(=O)CN2C(=O)CCC2=O)sc2cccc(OC)c21 | ? | -2.8% | 6.0% | -1.0% | 15.4
CN(CCN1CCc2ccccc2C1)Cc1nc(Cc2ccccc2F)no1 | -15.0% | -1.9% | -12.6% | -7.3% | 25.5
O=C(N/N=C1\CC(c2ccccc2)Oc2ccccc21)c1cccnc1 (configuration not stated) | 20.6µM* | ? | ? | 11.6µM* | 67.0

Source: PubChem
